These results are taken from PubChem BioAssay (Tox21).

“And” between values parts separate entries of the source, which are not always exact repeats. Equal values may be shown once. Results filed as inconclusive are left out. The source made the active and inactive calls. Unless noted, calls follow the shape of the full dose curve.

Test [1] can be described thus: Nuclear factor erythroid 2-related factor 2/antioxidant responsive element (Nrf2/ARE) small molecule agonists: qHTS cell viability counter screen in human keratinocytes (AID 1919968; active = well fitted curve in the direction sought with a large enough effect in the repeat runs; an effect the other way counts as inactive or inconclusive; also: nearly all actives have a fitted effect of over 55% in size; also: potency is read from the fitted curve at half-maximal effect). The essentials:
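In human HaCaT keratinocytes stably expressing an ARE-driven luciferase, compound exposure lasted 23 h at 37 C under 5% CO2. Viable cells are quantified with a protease-based fluorogenic reagent (CellTiter-Fluor) read 1 h after addition.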
(In general: qHTS replaces the single test concentration by a dilution series.)

Test [2] can be described thus: Nuclear factor erythroid 2-related factor 2/antioxidant responsive element (Nrf2/ARE) small molecule agonists: luciferase reporter gene qHTS assay in human keratinocytes (AID 1919969). Also: nearly all actives have a fitted effect of over 35% in size. Also: potency is read from the fitted curve at half-maximal effect.
Test [3] addresses KiSS-1 receptor (Homo sapiens) (UniProt Q969F8). Briefly: Human kisspeptin (KISS1R) small molecule agonists, calcium flux assay in KISS1R-HEK293 cells (AID 1920064; active = well fitted curve in the direction sought with a large enough effect in the repeat runs; an effect the other way counts as inactive or inconclusive). The essentials: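 Concentration-response testing used 15 concentrations in triplicate on human KISS1R-expressing HEK293 cells. Calcium-dependent fluorescence (Ex/Em 480/540) was followed kinetically for 3 min after compound transfer.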

The nature of test [4]: G protein-coupled receptor (GPCR) small molecule agonists, calcium flux assay: HEK293 wild type cell line counter screen (AID 1920065). The essentials: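 Fluorescence intensity signals activation. After overnight (18 h) culture and a 1 h calcium dye load at 37 C, compounds are added by pin tool and the plate read at 480/540 nm for 3 min in 1 s steps.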
(In general: A change in cytosolic calcium serves as a functional read-out for many receptors and channels.)

Test [5] in a line: p53 small molecule agonists, cell-based qHTS assay with human liver microsomes (AID 1963577). The essentials:
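Compounds act here after metabolic activation: human liver microsomes and NADPH, both at 0.5 mg/mL final, were co-added to p53RE-bla cells. Incubation ran 16 h at 37 C, followed by LiveBLAzer detection.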

Test [6] can be described thus: p53 small molecule agonists, cell-based qHTS assay with rat liver microsomes (AID 1963578). The essentials: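 Read-out is beta-lactamase reporter fluorescence (LiveBLAzer, 2 h, room temperature, dark) in p53RE-bla cells treated 16 h at 37 C with compound, rat liver microsomes and NADPH, both 0.5 mg/mL final.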
Test [7] is described as follows: p53 small molecule agonists, cell-based qHTS assay with human liver microsomes: qHTS cell viability counter screen (AID 1963579). Also: nearly all actives have a fitted effect of over 45% in size. The essentials:
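Cells carrying the p53 response-element beta-lactamase reporter are treated for 16 h at 37 C with test compounds in the presence of human liver microsomes and NADPH (both 0.5 mg/mL final); ATP-based CellTiter-Glo luminescence then reports viability.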

Test [8] is described as follows: p53 small molecule agonists, cell-based qHTS assay: qHTS cell viability counter screen (AID 1963581). Also: nearly all actives have a fitted effect of over 45% in size. The essentials:
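Luminescence from CellTiter-Glo, reflecting ATP content, serves as the cytotoxicity measure; it is taken after the 2 h reporter substrate step in HCT-116 p53RE-bla cells dosed for 16 h at 37 C.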

Test [9] can be described thus: p53 small molecule agonists, cell-based qHTS assay (AID 1963582; active = well fitted activation curve with a large enough effect in the signal ratio in the repeat runs, not every such curve was filed as active; the % refers to the signal ratio). The essentials: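 After plating, p53RE-bla cells sat 5 h in the incubator; compounds or DMSO vehicle were pinned in; a 16 h incubation at 37 C followed; FRET substrate was added and, 2 h later at RT, fluorescence was measured.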
The target of test [10] is 5-hydroxytryptamine receptor 2A (Homo sapiens) (UniProt P28223). Briefly: 5-hydroxytryptamine receptor 2A (HTR2A) small molecule agonists, cell-based qHTS assay (AID 1963587). Also: nearly all actives have a fitted effect of over 30% in size. Also: potency is read from the fitted curve at half-maximal effect. The essentials: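 Kinetic calcium-flux fluorescence (2 min, 1 sec intervals) after compound addition in agonist mode. HTR2A-CHO cells were cultured 18 h, then dye-loaded 1 h at 37 C.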
For test [11], the target named is Muscarinic acetylcholine receptor M1 (Homo sapiens) (UniProt P11229). Briefly: Cholinergic receptor muscarinic 1 (CHRM1) small molecule antagonists, cell-based qHTS assay (AID 1963588). Also: nearly all actives have a fitted effect of over 40% in size. The essentials:
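Compounds were tested at 15 concentrations in three independent runs. Dye-loaded CHRM1-CHO cells were exposed 5 min at room temperature before stimulation by acetylcholine added at 50nM. Intracellular calcium was read kinetically on FDSS for 3 min.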

Test [12] shares this target. Briefly: Cholinergic receptor muscarinic 1 (CHRM1) small molecule agonists, cell-based qHTS assay (AID 1963589). Also: nearly all actives have a fitted effect of over 35% in size. The essentials: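 Fluorescent calcium dye reports M1 activation in stably transfected CHO cells. Compounds, 15 concentrations, added after 1 h dye loading at 37 C; kinetic reading at 1 sec intervals.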
The nature of test [13]: cAMP Responsive Elements (CRE) small molecule agonists, cell-based qHTS assay (AID 1963590). The essentials:
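Compound exposure lasted 3 h at 37 C/5% CO2 in CRE-bla HEK 293T cells grown in assay medium with 10% dialyzed FBS and 25 mM HEPES. Reporter signal came from LiveBLAzer B/G FRET substrate, 2 h, room temperature.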

Test [14] in a line: cAMP Responsive Elements (CRE) small molecule antagonists, cell-based qHTS assay (AID 1963591; active = well fitted inhibition curve with a large enough effect in the signal ratio in the repeat runs, not every such curve was filed as active; the % refers to the signal ratio). The essentials: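 Stimulation used NKH477 at a final 0.25 uM for 3 h in compound-treated CRE-bla HEK293T cells, seeded 18 h beforehand. Reporter activity was measured with LiveBLAzer B/G FRET substrate after 2 h at room temperature.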
For test [15], the target named is Beta-2 adrenergic receptor (Homo sapiens) (UniProt P07550). Briefly: Adrenergic beta2 receptor (ADRB2) small molecule antagonists, cell-based qHTS assay (AID 1963592). Also: series mostly up to about 92 µM; nearly all actives have a fitted effect of over 50% in size. The essentials:
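Assay format: CHO-ADRB2 cells, 18-20hr seeding at 37C/5% CO2, then compound plus 1nM isoproterenol agonist mix for 0.5hr RT. Homogeneous time-resolved fluorescence cAMP detection after 1hr, expressed as 665/615 nm ratio.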

Test [16] concerns the target D(2) dopamine receptor (Homo sapiens) (UniProt P14416). Briefly: Dopamine D2 receptor (DRD2) small molecule agonists, cell-based qHTS assay (AID 1963594). Also: nearly all actives have a fitted effect of over 35% in size. The essentials: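 cAMP accumulation in DRD2-HEK293 cells measured by HTRF after 1 h detection; compounds added 10 min before NKH477 (200nM […]) forskolin-analogue stimulation, 30 min at room temperature, with Ro20-1724 present at 0.1 mM final.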

Test [17] has the same target. Briefly: Dopamine D2 receptor (DRD2) small molecule antagonists, cell-based qHTS assay (AID 1963595; active = well fitted inhibition curve with a large enough effect in the signal ratio in the repeat runs, with a control signal flat; the % refers to the signal ratio). The essentials:
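Human DRD2 antagonist qHTS measuring cAMP by HTRF. The cells are exposed to compound for 10 min, then to NKH477 (200 nM) and quinpirole (12 nM) for 30 min at RT, with Ro20-1724 (0.1 mM) present throughout.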

Test [18] in a line: p53 small molecule agonists, cell-based qHTS assay with rat liver microsomes: qHTS cell viability counter screen (AID 1963580). Also: nearly all actives have a fitted effect of over 45% in size. Also: potency is read from the fitted curve at half-maximal effect. The essentials: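 Cytotoxicity counter screen: intracellular ATP read by CellTiter-Glo luminescence in the p53 reporter wells. HCT-116 p53RE-bla cells were treated for 16 h at 37 C alongside rat liver microsomes and NADPH, each 0.5 mg/mL final.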
Test [19] addresses 5-hydroxytryptamine receptor 2A (Homo sapiens) (UniProt P28223). Briefly: 5-hydroxytryptamine receptor 2A (HTR2A) small molecule antagonists, cell-based qHTS assay (AID 1963586). Also: nearly all actives have a fitted effect of over 45% in size. Also: potency is read from the fitted curve at half-maximal effect. The essentials: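 CHO cells stably expressing human HTR2A were plated for 18 h at 37 C, then loaded with calcium dye for 1 h. Compounds were preincubated 5 min at room temperature before DOI (4 nM solution) was added. Kinetic fluorescence was read for 3 min.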

Test [20] addresses Beta-2 adrenergic receptor (Homo sapiens) (UniProt P07550). Description: Adrenergic beta2 receptor (ADRB2) small molecule agonists, cell-based qHTS assay (AID 1963593).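 Also: CHO cells stably overexpressing human ADRB2.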 The essentials:
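CHO cells stably over-expressing ADRB2 were plated overnight at 37C, then dosed with compounds plus a stimulation mix containing 100uM IBMX and 25uM Ro-20-1724 for 0.5hr at room temperature. cAMP was measured by HTRF competition, 1hr.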

Sequence of Muscarinic acetylcholine receptor M1 (Homo sapiens) (P11229 whole entry, looked up): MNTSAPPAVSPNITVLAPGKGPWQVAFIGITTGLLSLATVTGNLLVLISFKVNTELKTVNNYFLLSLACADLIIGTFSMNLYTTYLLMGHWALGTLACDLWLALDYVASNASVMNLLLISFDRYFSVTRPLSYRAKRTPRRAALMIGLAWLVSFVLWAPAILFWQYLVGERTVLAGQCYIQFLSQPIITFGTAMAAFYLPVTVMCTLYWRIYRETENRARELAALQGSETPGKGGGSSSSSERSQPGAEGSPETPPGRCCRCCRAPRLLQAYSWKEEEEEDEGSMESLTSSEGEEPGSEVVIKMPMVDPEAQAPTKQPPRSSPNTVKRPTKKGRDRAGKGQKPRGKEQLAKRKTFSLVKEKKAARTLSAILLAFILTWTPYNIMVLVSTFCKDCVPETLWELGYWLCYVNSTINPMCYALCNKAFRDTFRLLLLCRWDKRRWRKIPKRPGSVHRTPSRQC
Sequence of 5-hydroxytryptamine receptor 2A (Homo sapiens) (P28223 whole entry, looked up): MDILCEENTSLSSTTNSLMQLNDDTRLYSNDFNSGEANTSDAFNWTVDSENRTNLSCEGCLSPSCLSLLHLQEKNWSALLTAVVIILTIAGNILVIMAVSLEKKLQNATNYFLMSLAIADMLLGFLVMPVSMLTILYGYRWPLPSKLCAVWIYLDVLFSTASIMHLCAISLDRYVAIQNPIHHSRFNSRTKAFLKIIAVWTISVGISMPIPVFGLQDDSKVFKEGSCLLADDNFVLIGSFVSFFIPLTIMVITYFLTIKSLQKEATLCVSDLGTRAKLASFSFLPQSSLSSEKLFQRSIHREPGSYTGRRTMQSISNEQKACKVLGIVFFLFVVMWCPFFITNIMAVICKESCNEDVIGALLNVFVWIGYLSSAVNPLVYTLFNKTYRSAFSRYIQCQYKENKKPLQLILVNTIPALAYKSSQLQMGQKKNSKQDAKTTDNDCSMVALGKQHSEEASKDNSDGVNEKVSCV
Sequence of D(2) dopamine receptor (Homo sapiens) (P14416 whole entry, looked up): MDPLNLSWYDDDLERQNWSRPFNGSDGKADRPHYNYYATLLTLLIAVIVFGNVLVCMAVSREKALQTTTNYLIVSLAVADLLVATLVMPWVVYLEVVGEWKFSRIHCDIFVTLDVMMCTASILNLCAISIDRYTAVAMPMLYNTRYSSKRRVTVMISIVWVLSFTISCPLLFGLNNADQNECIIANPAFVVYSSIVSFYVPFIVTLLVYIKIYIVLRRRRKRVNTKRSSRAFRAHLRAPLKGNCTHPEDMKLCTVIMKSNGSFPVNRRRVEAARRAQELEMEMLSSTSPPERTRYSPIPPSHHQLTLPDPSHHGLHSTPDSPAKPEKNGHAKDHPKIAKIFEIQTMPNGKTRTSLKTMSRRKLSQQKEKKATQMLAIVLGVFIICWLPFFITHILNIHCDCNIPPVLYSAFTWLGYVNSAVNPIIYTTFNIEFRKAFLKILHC
Sequence of KiSS-1 receptor (Homo sapiens) (Q969F8 whole entry, looked up): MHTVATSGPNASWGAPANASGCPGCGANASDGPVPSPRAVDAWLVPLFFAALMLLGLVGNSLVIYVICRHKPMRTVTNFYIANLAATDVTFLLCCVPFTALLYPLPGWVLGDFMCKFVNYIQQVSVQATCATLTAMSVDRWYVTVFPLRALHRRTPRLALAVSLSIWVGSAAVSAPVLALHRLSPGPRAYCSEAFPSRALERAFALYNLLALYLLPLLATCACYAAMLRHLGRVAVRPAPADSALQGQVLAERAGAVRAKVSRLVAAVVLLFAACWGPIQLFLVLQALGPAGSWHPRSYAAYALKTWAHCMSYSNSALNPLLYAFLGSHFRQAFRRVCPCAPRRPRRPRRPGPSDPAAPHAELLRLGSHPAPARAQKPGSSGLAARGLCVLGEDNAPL
Sequence of Beta-2 adrenergic receptor (Homo sapiens) (P07550 whole entry, looked up): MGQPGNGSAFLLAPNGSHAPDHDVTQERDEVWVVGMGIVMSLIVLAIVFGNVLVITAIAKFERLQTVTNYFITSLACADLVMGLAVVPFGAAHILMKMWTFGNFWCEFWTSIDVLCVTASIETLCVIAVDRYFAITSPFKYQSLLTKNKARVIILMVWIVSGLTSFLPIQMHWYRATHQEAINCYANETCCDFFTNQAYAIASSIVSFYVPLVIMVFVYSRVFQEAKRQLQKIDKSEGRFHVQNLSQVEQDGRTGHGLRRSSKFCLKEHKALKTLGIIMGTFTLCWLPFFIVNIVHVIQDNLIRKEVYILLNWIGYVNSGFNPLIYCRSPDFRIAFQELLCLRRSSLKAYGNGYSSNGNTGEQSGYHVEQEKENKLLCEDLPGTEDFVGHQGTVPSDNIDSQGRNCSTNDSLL

With `CO[Si](CCCOCC1CO1)(OC)OC` (stereo not given), the Potency entry in [1], in test [2], in test [3], in [4], in test [5] and in test [6] was “inactive” each time. Further, the Potency result in [7], in test [8], in test [9], in test [10], in test [11] and in test [12] was “inactive” throughout. The Potency entry in test [13], in test [14], in test [15], in [16] and in test [17] was “inactive” each time.

With `CC(C)(C)c1ccc(O)c(C(C)(C)C)c1`, the Potency in [1] is 27.2 µM (active) and 43.3 µM (active); in test [2], 9.65 µM (active) and 61.1 µM (active); in test [18], 45.8 µM (active); in [19], 23.7 µM (active); in test [10], 34.5 µM (active) and 27.5 µM (active). Moreover, the Potency entry in test [3], in test [4], in test [5], in [7], in test [9] and in test [12] was “inactive” in each case. Moreover, the Potency entry in test [15] and in test [16] was “inactive” each time.

For `O=C1OC(=O)c2ccc3c4c(ccc1c24)C(=O)OC3=O`, the Potency entry in test [1], in test [2], in [3], in test [4], in test [6] and in [7] was “inactive” each time. For the same molecule, the Potency entry in test [18], in test [8], in test [9], in test [19], in test [10] and in [11] was “inactive” each time. For the same molecule, the Potency entry in test [12], in test [13], in test [15], in test [20] and in test [16] was “inactive” in each case.

On to `CC(=O)O[C@@H]1C[C@@H]2CC[C@@]1(C)C2(C)C`, for which the Potency entry in [1], in test [2], in test [3], in test [4], in test [6] and in test [7] was “inactive” in each case. Further, the Potency entry in test [18], in [8], in test [9], in test [19], in test [11] and in [12] was “inactive” throughout. The Potency result in test [13], in test [14], in test [15], in test [20], in test [16] and in [17] was “inactive” each time.
